Data published in PubChem BioAssay (NCATS).
Several values for one entry are separate records, joined by “and”; a condition that tells them apart may be missing. Equal values may be shown once. Inconclusive results are not listed. Activity calls are given as the source filed them. Calls come from the whole dose curve; as a rule, active = well fitted inhibition curve with a large enough effect; inconclusive = small, poorly fitted or top-dose-only effect; inactive = flat fitted curve, though single readings scatter.

Legend:
Test in all cases: qHTS profiling for inhibitors of Plasmodium falciparum proliferation (AID 504749); note: nearly all actives have a fitted effect of over 60% in size
Conditions in all cases: P. falciparum in erythrocytes, SYBR Green DNA, 72 h; series mostly up to 28.7 µM
CP315 = system: CP315
How it was run: (§1)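 SYBR Green fluorescence of parasite DNA, read after lysis and overnight dark incubation, measured growth over 72 h in erythrocyte culture at 0.3% parasitemia and 2.5% hematocrit. Data normalised to DMSO and 0.29 uM artemisinin, with plate-drift correction.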

CP325 = system: CP325
How it was run: as §1

CP329 = system: CP329
How it was run: as §1

CP335 = system: CP335
How it was run: as §1

DFO2036 = system: DFO2036
How it was run: as §1

DIV30 = system: DIV30
How it was run: as §1

Dd2 = system: Dd2
How it was run: as §1

ECU = system: ECU
How it was run: as §1

FAB9 = system: FAB9
How it was run: as §1

HB3 = system: HB3
How it was run: as §1

ICS = system: ICS
How it was run: as §1

JCK = system: JCK
How it was run: as §1

N140 = system: N140
How it was run: as §1

P93_24 = system: P93_24
How it was run: as §1

P94_40 = system: P94_40
How it was run: as §1

PAD = system: PAD
How it was run: as §1

PC15 = system: PC15
How it was run: as §1

DIV17 = system: DIV17
How it was run: as §1

GB4 = system: GB4
How it was run: as §1

DIV14 = system: DIV14
How it was run: as §1

Measured: Potency
Potency is the fitted concentration of half-maximal effect.

Cc1sc2ccccc2c1CC1=NCCN1
not listed: PC15 | DIV17 | GB4 | DIV14
inactive: all other assays above

COc1ccc2c(c1OC)C(=O)OC2C1c2cc3c(cc2CCN1C)OCO3 (configuration not stated)
not listed: CP315 | CP325 | CP329 | CP335 | DIV30 | DIV17 | GB4 | DIV14
inactive: all other assays above

c1csc(C2(N3CCCCC3)CCCCC2)c1
not listed: Dd2 | DIV14
inactive: all other assays above

O=c1[nH]cc(N(CCCl)CCCl)c(=O)[nH]1
not listed: CP325 | ICS
inactive: all other assays above

O=C/C=C/c1ccccc1
not listed: CP335
inactive: all other assays above

CN1[C@@H]2CC[C@H]1CC(OC1c3ccccc3CCc3ccccc31)C2 (some centres not stated)
inactive: CP315 | CP325 | CP329 | CP335 | DIV30 | FAB9 | HB3 | JCK | PC15
active: DIV14 1.81 µM | DIV17 1.81 µM | ECU 3.55 µM | P93_24 3.98 µM

CCOc1ccc2c3c1O[C@H]1[C@@H](O)C=C[C@H]4[C@@H](C2)N(C)CC[C@@]341
active: DIV14 15.1 µM
not listed: CP315 | CP325 | DIV30 | DIV17 | GB4
inactive: all other assays above

CC(C)(C)c1cc(O)ccc1O
inactive: CP315 | CP329
active: CP335 5.36 µM | DFO2036 8.91 µM | DIV14 6.01 µM and 12 µM | DIV17 5.36 µM | DIV30 9.53 µM | Dd2 4.47 µM | ECU 7.94 µM | GB4 3.79 µM and 12 µM | HB3 10 µM | ICS 3.16 µM and 2 µM | N140 11.2 µM | P93_24 11.2 µM and 8.91 µM | P94_40 7.08 µM and 12.6 µM | PAD 11.2 µM | PC15 11.2 µM

CC1CCC(C(C)C)C(OC(=O)c2ccccc2N)C1 (configuration not stated)
not listed: Dd2 | HB3 | ICS | P94_40 | PC15 | GB4 | DIV14
inactive: all other assays above

c1cc2c(c(NC3=NCCN3)c1)CCCC2
active: DIV14 15.1 µM
not listed: CP315 | CP329 | DIV30 | ICS | PC15 | DIV17 | GB4
inactive: all other assays above

O=C1CC[C@@]2(O)C3Cc4ccc(O)c5c4C2(CCN3CC2CC2)[C@H]1O5 (some centres not stated)
not listed: CP335
inactive: all other assays above

Oc1cc(Cl)c(Cl)cc1Cl
not listed: ICS | DIV17 | GB4 | DIV14
inactive: all other assays above

CCCN1CCCC2Cc3[nH]ncc3CC21 (configuration not stated)
not listed: CP315 | CP325 | CP329 | CP335 | DIV30 | DIV17 | GB4 | DIV14
inactive: all other assays above

CCCCCCCCCC(=O)O[C@H]1CC[C@H]2[C@@H]3CCC4=CC(=O)CC[C@]4(C)[C@H]3CC[C@]12C
not listed: CP335 | ICS
inactive: all other assays above

C[C@@H](Cc1ccccc1)NCCC(c1ccccc1)c1ccccc1
active: DIV14 3.22 µM | DIV17 2.56 µM | ECU 3.55 µM | ICS 3.16 µM
inactive: CP315 | CP325 | CP329 | DFO2036 | FAB9 | JCK

CN1CCCC(=C(c2cccs2)c2cccs2)C1
active: DIV17 6.75 µM | Dd2 11.2 µM | GB4 8.49 µM
inactive: CP315 | ECU | FAB9 | HB3 | JCK | PC15

CN1C2CCC1CC(OC(c1ccccc1)c1ccc(Cl)cc1)C2 (configuration not stated)
active: CP325 9.53 µM | CP329 13.5 µM | CP335 6.01 µM | DFO2036 11.2 µM | DIV14 7.57 µM | DIV17 7.57 µM | DIV30 7.57 µM | Dd2 10 µM | ECU 6.31 µM | FAB9 11.2 µM | GB4 6.01 µM | HB3 12.6 µM | ICS 3.55 µM | JCK 12.6 µM | N140 11.2 µM | P93_24 8.91 µM | P94_40 10 µM | PAD 12.6 µM | PC15 3.98 µM

C=CCC1(C(C)CCC)C(=O)N=C(S)NC1=O (configuration not stated)
not listed: CP315 | CP325 | CP329 | DIV30 | DIV17 | GB4 | DIV14
inactive: all other assays above

CNC(=O)Oc1ccccc1C(=O)Nc1ccccc1
inactive: CP325 | CP329 | CP335 | DFO2036 | FAB9 | HB3 | PC15
active: ECU 11.2 µM | GB4 15.1 µM | ICS 12.6 µM

CC12NC(Cc3ccccc31)c1ccccc12 (configuration not stated)
active: Dd2 11.2 µM | P93_24 10 µM
inactive: CP315 | CP325 | DIV30 | ECU | FAB9 | HB3 | JCK | N140 | PAD | PC15

CCC1C(C)=NN=C(c2ccc(OC)c(OC)c2)c2cc(OC)c(OC)cc21 (configuration not stated)
active: ICS 8.91 µM
not listed: ECU | N140 | P93_24 | DIV17 | DIV14
inactive: all other assays above

CCN(CC)C(=O)/C(Cl)=C(\C)OP(=O)(OC)OC
not listed: CP315 | CP325 | CP329 | CP335 | DIV30 | DIV17 | GB4 | DIV14
inactive: all other assays above

[Cl-].[Cl-].[Hg+2]
active: DFO2036 11.2 µM | DIV30 15.1 µM | Dd2 12.6 µM | ECU 6.31 µM | FAB9 7.08 µM | GB4 4.78 µM | ICS 12.6 µM | N140 10 µM | PAD 7.08 µM
inactive: HB3

CCNC(C)Cc1cccc(C(F)(F)F)c1 (configuration not stated)
not listed: CP335 | ECU | GB4
inactive: all other assays above

O=[N+]([O-])c1ccccc1
not listed: CP335
inactive: all other assays above

C=CCN=C=S
not listed: CP315 | CP329 | DIV30 | DIV17 | GB4
inactive: all other assays above

O=C1CN=C(c2ccccc2)c2cc(Cl)ccc2N1CC1CC1
not listed: CP335 | ICS | DIV17
inactive: all other assays above

CC(C)Nc1ccc(Nc2ccccc2)cc1
active: CP315 4.78 µM | CP325 6.01 µM | CP329 6.01 µM | DFO2036 5.01 µM | DIV14 12 µM | DIV17 13.5 µM | DIV30 4.78 µM | Dd2 10 µM | ECU 11.2 µM | FAB9 10 µM | GB4 5.36 µM | ICS 7.08 µM | N140 7.94 µM | P93_24 7.94 µM | P94_40 8.91 µM | PAD 10 µM

CCC1(c2ccccc2)C(=O)NC(=O)N(C)C1=O (configuration not stated)
inactive: CP315 | CP325 | CP329 | DFO2036 | DIV30 | Dd2 | FAB9 | JCK | P94_40
active: HB3 11.2 µM | ICS 3.98 µM

CCCC(=O)OC(C(Cl)(Cl)Cl)P(=O)(OC)OC (configuration not stated)
not listed: CP315 | CP325 | ICS | P93_24 | P94_40 | PC15
inactive: all other assays above

F/C(COc1ccc2c(c1)[nH]c1ccccc12)=C1/CN2CCC1CC2
inactive: CP325 | FAB9
active: DFO2036 11.2 µM | DIV14 4.26 µM | DIV17 6.75 µM | DIV30 10.7 µM | Dd2 5.62 µM | ICS 3.55 µM | N140 10 µM | P93_24 6.31 µM | PAD 8.91 µM

N#CC(C#N)=Cc1cc(O)c(O)c(O)c1
inactive: ECU
active: CP335 6.75 µM | DIV14 13.5 µM | DIV17 10.7 µM | Dd2 6.31 µM | GB4 10.7 µM | HB3 8.91 µM | ICS 2.82 µM | N140 15.8 µM | P93_24 5.01 µM | P94_40 11.2 µM | PAD 7.08 µM | PC15 6.31 µM
